# Out of some 13,000 compounds screened, about 3,200 (25%) showed an effect of 50% or more. The list shows a part of the results.
# Test system: P. falciparum stage V gametocytes
# Set-up: BacTiter-Glo ATP luminescence viability of purified stage V gametocytes in 384-well plates, per cent inhibition versus DMSO
# Details: 48 h, 5 µM; inhibitor
row,Structure (SMILES),% Inhibition [%]
1,O=C(Nc1cccc(-c2nn3ccccc3c2-c2ccnc(Nc3ccccc3)n2)c1)c1c(F)cccc1F [TCMDC-135526],-37.81
2,Cc1ccn2c(N(Cc3ccccc3)C(=O)c3ccc(Cl)c(Cl)c3)c(-c3ccccc3)nc2c1 [TCMDC-141396],-15.83
3,O=C(Nc1ccc(Cl)cc1F)NC1CCN(CCCCCNC(=O)C2CC2c2ccc(Cl)c(Cl)c2)CC1 (stereo not shown) [TCMDC-136258],66.19
4,COc1ccc(-c2cccc(NC(=O)c3cccc(C#N)c3)c2)cc1CN(C)CCN(C)C [TCMDC-133339],13.46
5,Cc1cccc2nc(-c3cccc(-c4ccc(CNCCNC(=O)c5ccnn5C)cc4)c3)[nH]c12.O=C(O)C(F)(F)F [TCMDC-133007],31.89
6,Cc1cc(N(C)CCN(C)C)nc(Nc2ccc(Cl)cc2)n1 [TCMDC-137008],22.54
7,COc1ccc2nccc([C@@H](O)CN3CCC(NCc4ccc5c(c4)NC(=O)CS5)CC3)c2n1 [TCMDC-141173],12.99
8,COc1ccc(C(=O)CCC(=O)N(Cc2ccc(-c3ccc(CNCCc4ccc(S(C)(=O)=O)cc4)cn3)cc2)C2CCN(Cc3ccccc3)CC2)cc1F [TCMDC-141516],12.43
9,O=C(CCC1CCCC1)N(Cc1ccc(-c2ccc(CNCCc3ccccc3)cc2)cc1)C1CCCNC1 (stereo not drawn) [TCMDC-141444],116.1
10,COc1ccc(C2CCN(CCCCNC(=O)c3ccc(NC(=O)c4ccc(Cl)cc4)cc3)CC2)cc1Cl [TCMDC-138366],81.78
11,CCCCCCn1c(Sc2ccc(C#N)c([N+](=O)[O-])c2)nnc1-c1ccc(OC)cc1 [TCMDC-135604],12.04
12,Cc1ccc(NC(=O)N2CCCN(CCCCCNC(=O)/C=C/c3ccc(Cl)c(Cl)c3)CC2)cc1 [TCMDC-135744],-49.55
13,C=CCOC(=O)N1CCC(CNCc2cccc(-c3ccc(-c4nc5cccc(C)c5[nH]4)s3)c2)C1.O=C(O)C(F)(F)F (stereo not shown) [TCMDC-133043],63.05
14,c1ccc(C2CCC(N3CCC(N4CCN(c5ccccc5)CC4)CC3)CC2)cc1 (stereo not shown) [TCMDC-124572],20.28
15,Cc1cccc2nc(-c3ccc(-c4ccc(CNCC5CCCO5)cc4)s3)[nH]c12.O=C(O)C(F)(F)F (stereo not shown) [TCMDC-133101],42.96
16,CCOc1ccc(C(C)NC(=O)C2COc3ccccc3O2)cc1OCC (stereo not drawn) [TCMDC-125018],78.92
17,CCNc1cc(C(=O)N[C@@H](Cc2ccc(F)c(F)c2)[C@H](O)CNCc2cccc(OC)c2)cc(N2CCCCS2(=O)=O)c1 [TCMDC-135059],-18.05
18,CCCNC(=O)C1Cc2c([nH]c3ccc(Br)cc23)C2(CCN(CCc3ccccc3)CC2)N1 (stereo not shown) [TCMDC-141184],7.991
19,O=C(Nc1ccc(C(=O)Nc2cccc(C3=NCCN3)c2)cc1)Nc1ccc(C2=NCCN2)cc1 [TCMDC-137196],-21.25
20,CCC(C)CN1C(=O)C(c2ccccc2)(c2ccccc2)N=C1N (stereo not shown) [TCMDC-136799],-2.713
21,CCN(CCNC(=O)C1CCN(c2cc(-c3cccc(C)c3)ncn2)CC1)Cc1ccccc1 [TCMDC-124739],86.1
22,CCCCn1c(-c2ccco2)nc2c(c(=O)c3ccccc3n2C)c1=O [TCMDC-124920],70.03
23,CC1(C)N=C(N)N=C(N)N1OCCCOc1cccc(Cl)c1 [TCMDC-131762],16.24
24,COc1ccc(CN2CCC(NCc3cccc(-n4ccnc4)c3)CC2)cc1 [TCMDC-141651],14.29
25,CC[C@H]1CN2CC[C@@H]1C[C@H]2[C@H](O)c1cc(N2CCC(C)CC2)nc2ccc(OC)cc12 [TCMDC-141419],96.92
26,CN1CCN(c2ccc(CNc3ccc4ncc(-c5ccc(OC(F)(F)F)cc5)n4n3)cc2)CC1 [TCMDC-136689],-0.7792

row,Structure (SMILES),% Inhibition [%]
1,O=C(Nc1cccc([N+](=O)[O-])c1)Nc1ccc(Cl)c(C(F)(F)F)c1 [TCMDC-123511],-89.27
2,COc1c(C2=CCN(CCCCNC(=O)c3ccc(-c4ccc(C#N)cc4)cc3)CC2)ccc2c1CCCC2 [TCMDC-138753],-8.55
3,CC(C)NCc1ccc(-c2cccc(CN3CCC(c4ccccc4)CC3)c2)c(C(=O)NCC2CCCCC2)c1 [TCMDC-134701],29.45
4,CC(C)CNCc1cccc(-c2cccc(CNc3ccc4ncccc4c3)c2)c1 [TCMDC-140718],9.838
5,CSc1nc2cc3c(cc2n1C(=O)c1ccc(C)cc1)OCCO3 [TCMDC-125385],-23.6
6,Cc1ccc(NC(=O)c2ccc3ncccc3c2)cc1OC1CCN(Cc2ccsc2)C1 (stereo not shown) [TCMDC-133949],-9.977
7,COc1ccc2nccc([C@@H](O)CN3CCC(NCc4ccc5nsnc5c4)CC3)c2c1 [TCMDC-140928],4.203
8,CC(C)C(C)(C#N)NC(=O)CSc1nc2ccc([N+](=O)[O-])cc2s1 (stereo not shown) [TCMDC-123610],79.56
9,N#Cc1ccc(-c2ccc(C(=O)NCCCCN3CCC(c4cc(Br)c5c(c4OCC(N)=O)CCCC5)CC3)cc2)cc1 [TCMDC-135263],-29.4
10,COc1cc(NC(=O)c2sc(-c3ccc(Cl)cc3)cc2NC(=O)c2cccnc2)ccc1OCCN1CCCC1 [TCMDC-135397],125.5
11,Cc1ccc(C(=O)Nc2ccc(F)c(F)c2F)cc1S(=O)(=O)N1CCCCC1 [TCMDC-124324],19.7
12,O=C(O)C(F)(F)F.O=C1CCCN1CCCNCc1ccc(-c2cccc(-c3nc4ccccc4[nH]3)c2)cc1 [TCMDC-132549],-11.63
13,CC(=O)Nc1ccc(C(=O)Nc2cccc(-c3ccc(-c4nc5ccc(F)cc5[nH]4)cc3)c2)cn1 [TCMDC-136826],-35.51
14,Cc1cccc2nc(-c3ccc(-c4cccc(NC(=O)C(C)CN5CCN(C)CC5)c4)s3)[nH]c12 (stereo not drawn) [TCMDC-137155],-49.23
15,COc1cc(OC)c2c(c1Cl)O[C@]1(C2=O)C(=O)C(Cc2ccccc2)(Cc2ccccc2)C(=O)C[C@H]1C [TCMDC-131804],9.09
16,CC(=O)N(C)c1cccc(C(=O)Nc2cccc(-c3cccc(-c4nc5c(C)cccc5[nH]4)c3)c2)c1 [TCMDC-137071],44.44
17,CCN(CC)CCOc1ccc(C(O)(C#CC(O)(c2ccc(Br)cc2)c2ccc(OCCN(CC)CC)cc2)c2ccc(Br)cc2)cc1 (stereo not shown) [TCMDC-137199],112.4
18,FC(F)(F)c1ccc2nc(-c3cccc(-c4cccc(CNCCN5CCNCC5)c4)c3)[nH]c2c1 [TCMDC-132871],79.56
19,O=C(NCCN1CCOCC1)c1ccc(N2CCC(Oc3ccc4ccccc4c3)CC2)nc1 [TCMDC-134400],19.81
20,OCc1ccc(-c2cncc(Nc3ccc(F)c(Cl)c3)c2)cc1 [TCMDC-136671],-20.21
21,CCCCCN1CCCN(Cc2cccc(NC(=O)c3cc4ccccc4s3)c2)CC1 [TCMDC-141872],97.12
22,Nc1ncc(-c2ccc3nccc(-c4ccncc4)c3c2)cc1S(=O)(=O)N1CCOCC1 [TCMDC-134180],94.06
23,Cc1c(C)c2c(c(C)c1O)CCC(C)(CCC(=O)O)O2 (stereo not shown) [TCMDC-131686],-4.216
24,Cc1ccc(OCC2CCN(c3ncc(C(=O)NCCCN4CCCC4=O)cc3Cl)CC2)cc1 [TCMDC-134056],53.1
25,CCn1c(Sc2ccc([N+](=O)[O-])c(C#N)c2)nnc1-c1cccc(Cl)c1 [TCMDC-135234],107.6
26,O=C(Nc1cccc(N2CCC(NCc3cccnc3)CC2)c1)c1cccc(C(F)(F)F)c1 [TCMDC-124649],-0.3933

row,Structure (SMILES),% Inhibition [%]
1,CCCCNC(=O)[C@@H](NC(=O)c1ccc(O)c(-c2ccc(Cl)c(Cl)c2)c1)C(C)C [TCMDC-140839],36.3
2,O=c1cc(NCCCNC2CCc3c(Cl)cc(Cl)cc32)[nH]c2ccccc12 (stereo not shown) [TCMDC-139485],17.36
3,OCCOCCNCc1cccc(C#Cc2cc3ncnc(Nc4ccc(OCc5cccc(F)c5)c(Cl)c4)c3s2)n1 [TCMDC-138843],-31.63
4,CC1(C)N=C(N)N=C(N)N1OCCSCc1cc(Cl)sc1Cl [TCMDC-131620],30.29
5,O=S(=O)(NC1CCN(c2ccnc3cc(Cl)ccc23)C1)c1ccc(C(F)(F)F)cc1 (stereo not shown) [TCMDC-133662],-7.86
6,Cc1cc(Nc2cccc(C(F)(F)F)c2)nc(Nc2cccc(C(F)(F)F)c2)n1 [TCMDC-124213],-15.06
7,COc1ccc(O)c(Cc2cnc3nc(N)[nH]c(=O)c3c2C)c1 [TCMDC-137766],-34.15
8,Cc1cc2nc(-c3cccc(C(=O)NC4CCN(Cc5ccccc5)CC4)c3)[nH]c2cc1C [TCMDC-140424],75.94
9,O=C(N[C@@H](Cc1ccccc1)[C@H](O)CNC1CCCCC1)c1cc(C2CCCC2)cc(N2CCCC2=O)c1 [TCMDC-138869],29.86
10,CCSc1nnc(C2CCCN(CC(=O)Nc3cc(C(F)(F)F)ccc3Cl)C2)n1CC (stereo not shown) [TCMDC-123540],7.83
11,Cc1ccc(CNC(=O)c2cc3c(=O)n4cccc(C)c4nc3n(CCN3CCOCC3)c2=N)cc1 [TCMDC-125405],11.13
12,O=C(Nc1cccc(F)c1)NC1CCN(c2ccnc3cc(Cl)ccc23)CC1 [TCMDC-133569],-8.116
13,CSc1ccc(CN2CCC(NC(=O)c3ccc(-c4cccc(Cl)c4)s3)CC2)cc1 [TCMDC-134341],12.93
14,CC1=C(C(=O)Nc2ccc(Cl)cc2)C(c2ccncc2)n2nc(C(F)(F)F)nc2N1 (stereo not shown) [TCMDC-124419],-9.933
15,CCOC(=O)c1ccc(NC(=O)N[C@@H](Cc2ccccc2)C(=O)NC2CCN(Cc3ccc(OCCCN(C)C)cc3)C2)cc1 (stereo partly shown) [TCMDC-140501],106.4
16,Cc1cc(Cl)c(S(=O)(=O)NC2CCCC2)cc1OCC(=O)NC1CCCCC1 [TCMDC-124353],26.39
17,COc1ccc(C2CC(c3cccs3)=NN2C(=O)c2ccco2)cc1OC (stereo not shown) [TCMDC-123796],12.69
18,O=C(NCCCCCN1CCC(c2c[nH]c3ccccc23)CC1)Nc1cccc(C(F)(F)F)c1 [TCMDC-139217],-48
19,Cn1nc(C(F)(F)F)cc1-c1ccc(C(=O)Nc2ccc3c(c2)CNCC3(C)C)s1 [TCMDC-141916],39.68
20,CCN(CC)CCNc1ccnc2[nH]c3ccc([N+](=O)[O-])cc3c12 [TCMDC-131978],4.282
21,O=C(/C=C/c1ccc(Cl)c(Cl)c1)NCCCCCN1CCCN(C(=O)Nc2ccc(Cl)c(C(F)(F)F)c2)CC1 [TCMDC-135762],-47.47
22,Cc1cc2nc(-c3ccc(/C=C/C(=O)NCc4ccc(Cl)c(Cl)c4)cc3)[nH]c2cc1C [TCMDC-140437],1.168
23,Cc1cnc(Nc2ccccc2)nc1N[C@@H](CCCN)C(=O)Nc1ccccc1 [TCMDC-134915],85.94
24,COc1ccc(NC(=O)C2CCN(CCCCCNC(=O)/C=C/c3ccc(Cl)c(Cl)c3)CC2)cc1 [TCMDC-136128],80.86

# — PMC4552634, “A New Set of Chemical Starting Points with Plasmodium falciparum Transmission-Blocking Potential for Antimalarial Drug Discovery” (PLoS ONE, 2015)
